Calls of active or inactive are those of the source. Entries that show only a call come without a potency. Calls come from the whole dose curve; as a rule, active = well fitted curve in the direction sought with a large enough effect; inconclusive = small, poorly fitted or top-dose-only effect, or another doubt; inactive = no such curve, though single readings can be large or run the other way.
The molecules below were run against T1, Hexokinase-4 (Homo sapiens) + Glucokinase regulatory protein (Homo sapiens) (UniProt P35557+Q14397) (assay: qHTS assay for inhibitors of recombinant human GCK-GKRP interaction: Diaphorase-coupled assay (AID 743205)). Conditions: G6PDH/diaphorase resorufin fluorescence; series mostly up to 57.5 µM.
T1 sequence (P35557 whole entry, looked up): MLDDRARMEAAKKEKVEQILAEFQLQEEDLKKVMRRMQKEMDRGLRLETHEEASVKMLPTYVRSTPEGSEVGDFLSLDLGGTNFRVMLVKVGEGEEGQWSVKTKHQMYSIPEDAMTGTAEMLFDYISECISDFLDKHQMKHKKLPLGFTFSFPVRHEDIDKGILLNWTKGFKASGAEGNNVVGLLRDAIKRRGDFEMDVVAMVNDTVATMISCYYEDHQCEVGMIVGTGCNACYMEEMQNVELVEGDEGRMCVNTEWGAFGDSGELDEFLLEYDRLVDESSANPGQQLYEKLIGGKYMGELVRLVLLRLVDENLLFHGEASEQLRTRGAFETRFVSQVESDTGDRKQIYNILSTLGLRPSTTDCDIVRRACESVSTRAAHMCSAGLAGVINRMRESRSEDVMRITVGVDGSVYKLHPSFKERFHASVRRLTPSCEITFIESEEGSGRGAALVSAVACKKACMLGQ
T1 sequence (Q14397 whole entry, looked up): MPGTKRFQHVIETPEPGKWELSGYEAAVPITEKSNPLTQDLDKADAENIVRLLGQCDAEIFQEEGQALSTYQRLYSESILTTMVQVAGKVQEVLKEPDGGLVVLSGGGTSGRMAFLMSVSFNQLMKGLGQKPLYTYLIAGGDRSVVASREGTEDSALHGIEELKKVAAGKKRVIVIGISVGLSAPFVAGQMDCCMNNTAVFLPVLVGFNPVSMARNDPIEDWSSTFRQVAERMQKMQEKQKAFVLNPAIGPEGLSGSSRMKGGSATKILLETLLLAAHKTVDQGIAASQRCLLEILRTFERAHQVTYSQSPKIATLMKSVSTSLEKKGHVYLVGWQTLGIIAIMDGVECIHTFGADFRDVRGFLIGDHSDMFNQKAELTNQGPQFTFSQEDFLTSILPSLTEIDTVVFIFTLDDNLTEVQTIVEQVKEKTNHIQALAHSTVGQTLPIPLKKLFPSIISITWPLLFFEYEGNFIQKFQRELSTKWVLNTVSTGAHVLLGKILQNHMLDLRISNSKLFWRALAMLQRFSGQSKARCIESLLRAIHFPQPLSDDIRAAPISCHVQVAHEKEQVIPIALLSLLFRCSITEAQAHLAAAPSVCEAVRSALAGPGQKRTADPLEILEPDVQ
Method in brief: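 Signal derives from resorufin generated by diaphorase, linked to GCK turnover of glucose (5 mM) and ATP (0.4 mM). Enzyme complex was added after a 20-minute compound preincubation and monitored for 30 minutes.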

| SMILES | Potency |
| --- | --- |
| C=CCN(C1=NCCN1)c1c(Cl)cccc1Cl | inactive |
| C[C@H](Cc1ccc2c(c1)OC(C(=O)O)(C(=O)O)O2)NC[C@H](O)c1cccc(Cl)c1 | inactive |
| COc1ccc2[nH]c3c(c2c1)CCNC3 | inactive |
| NC(CCCCCP(=O)(O)O)C(=O)O (stereo not given) | inactive |
| CCCn1c(=O)c2[nH]c(C3CCCC3)nc2n(CCCOC(=O)c2ccc(S(=O)(=O)F)cc2)c1=O | inactive |
| COc1ccc(OC)c(C(O)C(C)N)c1 (stereo not given) | inactive |
| COC(=O)N1CCN(C(=O)Cc2ccc(Cl)c(Cl)c2)C(CN2CCCC2)C1 (stereo not given) | inactive |
| CC(C)NP(=O)(NC(C)C)OP(=O)(NC(C)C)NC(C)C | inactive |
| NC(=O)c1ccc(OCC(O)CN2CC=C(c3ccc(F)cc3)CC2)cc1 (stereo not given) | inactive |
| N#C/C(=C/c1ccc(O)c(O)c1)C(N)=S | inactive |
| NC(C(=O)O)c1cc(=O)[nH]o1 (stereo not given) | inactive |
| C[C@@H]1O[C@@H](O[C@H]2C[C@@H](O)[C@]3(CO)[C@@H]4C(CC[C@]3(O)C2)[C@@]2(O)CC[C@H]([C@@H]3COC(=O)C3)[C@@]2(C)C[C@H]4O)[C@H](O)[C@H](O)[C@H]1O (stereo not given in full) | inactive |
| COc1ccc2c(c1O)-c1cccc3c1[C@@H](C2)N(C)CC3 | inactive |
| CC(C)(C)c1o[nH]c(=O)c1CC(N)C(=O)O (stereo not given) | inactive |
| CN(C(=O)Cc1ccc(Cl)c(Cl)c1)C(CN1CCCC1)c1cccc(OCC(=O)O)c1 (stereo not given) | inactive |
| CCCN1CC[C@@H]2c3cc(O)ccc3CC[C@@H]21 | inactive |
| C[C@H](N)Cc1cccc(C(F)(F)F)c1 | inactive |
| CN1CC[C@@]2(C)c3cc(OC(=O)Nc4ccccc4)ccc3N(C)[C@@H]12 | inactive |
| CC(N)[C@H](O)c1ccc(O)c(O)c1 (stereo not given in full) | inactive |
| C[N+](C)(C)CC#CCN1CCCC1=O | inactive |

| SMILES | Potency |
| --- | --- |
| COc1ccc2c(c1)C13CCCCC1C(C2)N(C)CC3 (stereo not given) | inactive |
| c1ccc2cc(CC3=NCCN3)ccc2c1 | inactive |
| CC(N)Cc1c[nH]c2ccc(O)cc12 (stereo not given) | inactive |
| NC(=O)COc1c(F)cc(SCCNS(=O)(=O)c2ccccc2)cc1F | inactive |
| NCC(O)c1cc(O)c(O)cc1F (stereo not given) | inactive |
| NC(=O)c1cc(N2CC2)c([N+](=O)[O-])cc1[N+](=O)[O-] | inactive |
| N[C@@]1(C(=O)O)CC[C@@H](C(=O)O)C1 | inactive |
| C=CCN1CC[C@]23c4c5ccc(O)c4O[C@H]2/C(=N/NC(=O)c2ccccc2)CC[C@@]3(O)[C@H]1C5 | inactive |
| Ic1ccccc1CNC1C2CCN(CC2)C1C(c1ccccc1)c1ccccc1 (stereo not given) | inactive |
| NCCc1c[nH]c2ccc(C(N)=O)cc12 | inactive |
| C[N+]1(C)CCN(c2ccccc2)CC1 | inactive |
| C=CCN1CCc2cccc3c2[C@H]1Cc1ccc(O)c(O)c1-3 | inactive |
| CCCN(CCC)CCc1ccc(O)c(O)c1 | inactive |
| CCCN1CCc2cc(O)cc3c2[C@H]1Cc1ccc(O)c(O)c1-3 | inactive |
| C[N+]1(C)C2CCC1CC(OC(=O)c1c[nH]c3ccccc13)C2 (stereo not given) | inactive |
| COc1ccc2[nH]cc(CCN)c2c1 | inactive |
| C=CCN1CC[C@]23c4c5ccc(O)c4O[C@@H]2/C(=N/N=C2\CC[C@@]4(O)C6Cc7ccc(O)c8c7[C@@]4(CCN6CC=C)[C@@H]2O8)CC[C@@]3(O)C1C5 | inactive |
| C=CCN1CCC23c4c5ccc(O)c4O[C@H]2C(=O)CC[C@@]3(O)C1C5 (stereo not given in full) | inactive |
| NCCCP(=O)(O)O | inactive |
| CCCN1CCC[C@@H](c2cccc(O)c2)C1 | inactive |

What follows are molecules tested against T1, Hexokinase-4 (Homo sapiens) + Glucokinase regulatory protein (Homo sapiens) (assay: qHTS assay for inhibitors of recombinant human GCK-GKRP interaction: ADP-Glo assay (AID 743206)). Conditions: ADP-Glo luminescence, 60 min, 0% = vehicle-only wells with enzyme present; series mostly up to 76.9 µM.
Method in brief: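 Pin-transferred compounds meet a 15 nM GST-GCK/15 nM FLAG-GKRP/2 uM S6P mix (dispense concentrations). ATP is then added to 0.4 mM final with 5 mM glucose, and the reaction runs 60 min at room temperature. ADP is quantified luminescently.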

| SMILES | outcome |
| --- | --- |
| C=CCN(C1=NCCN1)c1c(Cl)cccc1Cl | inactive |
| C[C@H](Cc1ccc2c(c1)OC(C(=O)O)(C(=O)O)O2)NC[C@H](O)c1cccc(Cl)c1 | inactive |
| COc1ccc2[nH]c3c(c2c1)CCNC3 | inactive |
| NC(CCCCCP(=O)(O)O)C(=O)O (stereo not given) | inactive |
| CCCn1c(=O)c2[nH]c(C3CCCC3)nc2n(CCCOC(=O)c2ccc(S(=O)(=O)F)cc2)c1=O | inactive |
| COc1ccc(OC)c(C(O)C(C)N)c1 (stereo not given) | inactive |
| COC(=O)N1CCN(C(=O)Cc2ccc(Cl)c(Cl)c2)C(CN2CCCC2)C1 (stereo not given) | inactive |
| CC(C)NP(=O)(NC(C)C)OP(=O)(NC(C)C)NC(C)C | inactive |
| NC(=O)c1ccc(OCC(O)CN2CC=C(c3ccc(F)cc3)CC2)cc1 (stereo not given) | inactive |
| N#C/C(=C/c1ccc(O)c(O)c1)C(N)=S | inactive |
| NC(C(=O)O)c1cc(=O)[nH]o1 (stereo not given) | inactive |
| C[C@@H]1O[C@@H](O[C@H]2C[C@@H](O)[C@]3(CO)[C@@H]4C(CC[C@]3(O)C2)[C@@]2(O)CC[C@H]([C@@H]3COC(=O)C3)[C@@]2(C)C[C@H]4O)[C@H](O)[C@H](O)[C@H]1O (stereo not given in full) | inactive |
| COc1ccc2c(c1O)-c1cccc3c1[C@@H](C2)N(C)CC3 | inactive |
| CC(C)(C)c1o[nH]c(=O)c1CC(N)C(=O)O (stereo not given) | inactive |
| CN(C(=O)Cc1ccc(Cl)c(Cl)c1)C(CN1CCCC1)c1cccc(OCC(=O)O)c1 (stereo not given) | inactive |
| CCCN1CC[C@@H]2c3cc(O)ccc3CC[C@@H]21 | inactive |
| C[C@H](N)Cc1cccc(C(F)(F)F)c1 | inactive |
| CN1CC[C@@]2(C)c3cc(OC(=O)Nc4ccccc4)ccc3N(C)[C@@H]12 | inactive |
| CC(N)[C@H](O)c1ccc(O)c(O)c1 (stereo not given in full) | inactive |
| C[N+](C)(C)CC#CCN1CCCC1=O | inactive |

| SMILES | outcome |
| --- | --- |
| COc1ccc2c(c1)C13CCCCC1C(C2)N(C)CC3 (stereo not given) | inactive |
| c1ccc2cc(CC3=NCCN3)ccc2c1 | inactive |
| CC(N)Cc1c[nH]c2ccc(O)cc12 (stereo not given) | inactive |
| NC(=O)COc1c(F)cc(SCCNS(=O)(=O)c2ccccc2)cc1F | inactive |
| NCC(O)c1cc(O)c(O)cc1F (stereo not given) | inactive |
| NC(=O)c1cc(N2CC2)c([N+](=O)[O-])cc1[N+](=O)[O-] | inactive |
| N[C@@]1(C(=O)O)CC[C@@H](C(=O)O)C1 | inactive |
| C=CCN1CC[C@]23c4c5ccc(O)c4O[C@H]2/C(=N/NC(=O)c2ccccc2)CC[C@@]3(O)[C@H]1C5 | inactive |
| Ic1ccccc1CNC1C2CCN(CC2)C1C(c1ccccc1)c1ccccc1 (stereo not given) | inactive |
| NCCc1c[nH]c2ccc(C(N)=O)cc12 | inactive |
| C[N+]1(C)CCN(c2ccccc2)CC1 | inactive |
| C=CCN1CCc2cccc3c2[C@H]1Cc1ccc(O)c(O)c1-3 | inactive |
| CCCN(CCC)CCc1ccc(O)c(O)c1 | inactive |
| CCCN1CCc2cc(O)cc3c2[C@H]1Cc1ccc(O)c(O)c1-3 | inactive |
| C[N+]1(C)C2CCC1CC(OC(=O)c1c[nH]c3ccccc13)C2 (stereo not given) | inactive |
| COc1ccc2[nH]cc(CCN)c2c1 | inactive |
| C=CCN1CC[C@]23c4c5ccc(O)c4O[C@@H]2/C(=N/N=C2\CC[C@@]4(O)C6Cc7ccc(O)c8c7[C@@]4(CCN6CC=C)[C@@H]2O8)CC[C@@]3(O)C1C5 | inactive |
| C=CCN1CCC23c4c5ccc(O)c4O[C@H]2C(=O)CC[C@@]3(O)C1C5 (stereo not given in full) | inactive |
| NCCCP(=O)(O)O | inactive |
| CCCN1CCC[C@@H](c2cccc(O)c2)C1 | inactive |
